Measured values from PubChem BioAssay (NCI).
About 83,000 compounds went through this panel and 20% of them were active in at least one assay; those are over-represented in the sample as a whole.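 Percent growth is the endpoint: 0 to 100 indicates growth inhibition (40 means 60% inhibition), 0 means no net growth, and negative values indicate cell death.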 A number with no mark means an inactive call. Active and inactive are the calls of the source. Rule for the calls: active = growth percent below 10; inactive = the rest.

Tests used:
Experiment in all cases: NCI-60 one-dose screen, 48 h (100 = growth as untreated, 0 = no growth, -100 = all killed)
Conditions in all cases: 10 µM unless noted
DU-145 prostate = system: DU-145 prostate
K-562 leukemia = system: K-562 leukemia
MDA-MB-231 breast = system: MDA-MB-231 breast
RXF 393 renal = system: RXF 393 renal
SF-268 CNS = system: SF-268 CNS
SF-295 CNS = system: SF-295 CNS
SF-539 CNS = system: SF-539 CNS
UACC-257 melanoma = system: UACC-257 melanoma
HCT-15 colon = system: HCT-15 colon
HT29 colon = system: HT29 colon
SNB-75 CNS = system: SNB-75 CNS
SNB-19 CNS = system: SNB-19 CNS
U251 CNS = system: U251 CNS
PC-3 prostate = system: PC-3 prostate
SK-MEL-5 melanoma = system: SK-MEL-5 melanoma
UACC-62 melanoma = system: UACC-62 melanoma
LOX IMVI melanoma = system: LOX IMVI melanoma
SK-MEL-28 melanoma = system: SK-MEL-28 melanoma
MALME-3M melanoma = system: MALME-3M melanoma
M14 melanoma = system: M14 melanoma

Row | Structure (SMILES) | growth (DU-145 prostate) [%] | growth (K-562 leukemia) | growth (MDA-MB-231 breast) | growth (RXF 393 renal) [%] | growth (SF-268 CNS) | growth (SF-295 CNS) | growth (SF-539 CNS) [%] | growth (UACC-257 melanoma) | growth (HCT-15 colon) [%] | growth (HT29 colon) | growth (SNB-75 CNS) [%] | growth (SNB-19 CNS) [%] | growth (U251 CNS) | growth (PC-3 prostate) [%] | growth (SK-MEL-5 melanoma) | growth (UACC-62 melanoma) | growth (LOX IMVI melanoma) | growth (SK-MEL-28 melanoma) [%] | growth (MALME-3M melanoma) [%] | growth (M14 melanoma)
1 | Nc1cc(N)c2nc(NCCc3ccc(Cl)c(Cl)c3)cnc2c1 | 101 | -23.1% (active) | -23.5% (active) | 51.1 | 30.8% | 89.4% | 89.6 | 90.4% | 90 | 41.7% | 57.9 | 66 | 7.5% (active) | 43.9 | 37.2% | 33.7% | 39.7% | 104 |  | 
2 | CCCC(=O)NNc1[nH]c(-c2cc(OC)c(OC)c(OC)c2)cc1C(=O)OCC | 94.5 | 37.9% | 107% | 105 | 120% | 95.3% | 91.6 | 106% | 116 | 114% | 114 | 110 | 103% | 111 | 112% | 102% | 105% | 122 |  | 
3 | CC1(C)Oc2cc3oc(=O)ccc3cc2C[C@@H]1OCCOS(=O)(=O)c1ccc(C#N)cc1 | 103 |  | 94.5% |  | 89.2% | 87.7% | 96.6 | 84.2% | 92.7 | 97.2% | 93.4 | 96.5 | 101% | 87.3 | 93.6% | 87.1% | 97.6% | 101 | 93.6 | 98.4%
4 | CC1(c2ccc(Br)cc2)NC(=O)NC1=O (stereo not drawn) | 111 |  | 105% | 112 | 98.4% | 110% | 100 | 98.4% | 106 | 106% | 99.3 | 105 |  | 103 | 104% | 101% | 100% | 112 | 113 | 103%
5 | CC[C@@H](C)/C=C(C)/C=C/C(=O)c1c(O)c(-c2ccc(OC(=O)[C@@]34CC[C@@](C)(C(=O)O3)C4(C)C)cc2)cn(O)c1=O | 10.8 |  | 36.7% | 31.6 | -1.52% (active) | -9.51% (active) | 16.7 | 2.75% (active) | 27 | 59.7% | 30.6 | 36.8 | 15.7% |  | -4% (active) | 5.24% (active) | 0.589% (active) | 26.8 |  | -35.8% (active)
6 | C=C(C)[C@@H]1CC[C@]2(COC(=O)c3ccccc3C(=O)O)CC[C@]3(C)[C@H](CC[C@@H]4[C@@]5(C)CCCNC(C)(C)[C@@H]5CC[C@]43C)[C@@H]12 | 65.9 |  | 94.3% |  | 73.2% | 66.6% | 75.7 | 81.7% | 58 | 26.6% | 75 | 71 | 44.8% | 20.8 | 46.2% | 75.6% | 48.3% | 74.4 | 68.2 | 61.7%
7 | CC1(C)NCCC[C@]2(C)[C@H]3CC=C4[C@@H]5C[C@](C)(COC(=O)c6ccccc6C(=O)O)CC[C@]5(C)CC[C@@]4(C)[C@]3(C)CC[C@@H]12 | 79.3 |  | 84% |  | 60.7% | 60.3% | 66.6 | 67.8% | 43.8 | 9.9% (active) | 74.7 | 68.9 | 41.1% | 43.1 | 77.5% | 88.2% | 54.4% | 93.4 | 66.3 | 69.3%
8 | C=CCN(C)C | 119 |  | 97.7% | 111 | 106% | 103% | 109 | 106% | 113 | 113% |  | 102 | 102% | 105 | 108% | 101% | 99.8% | 110 | 111 | 107%
9 | COC1=C(OC)C(=O)c2ccccc2C1=O | 112 |  | 94% | 93.2 |  | 108% | 102 | 76.7% | 101 | 107% | 72.7 | 102 |  | 82.3 | 13.6% | 101% | 63.4% | 101 | 126 | 105%
10 | C[C@@H](c1ccc2c(c1)[nH]c1ccc(Cl)cc12)c1nc2ccc(Cl)cc2[nH]1 | 90.7 | 52.6% | 60.1% | 101 | 80.9% | 99.4% | 85.7 | 98% |  | 97.2% | 74.2 | 91.7 | 92.1% | 84.4 | 95% | 76.6% | 85.4% | 99.8 |  | 100%
